Most compounds without a hit are left out; they make up all but 4% or so of the library.
ROMK mod – human ROMK K+ channel modulation, primary screen | Tet-inducible ROMK, thallium flux fluorescence; actives lie on both sides | AID 1918 | B-score at 10 µM | P48048 | actives 2% (n = 130,000);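 active means signal ratio slope over the read window, or its plate-corrected B-score, at least 3 SD from the plate mean, either direction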;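 further: B-score of the F/F0 ratio slope over 7 to 12 s after thallium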
Target sequence (P48048 whole entry, looked up): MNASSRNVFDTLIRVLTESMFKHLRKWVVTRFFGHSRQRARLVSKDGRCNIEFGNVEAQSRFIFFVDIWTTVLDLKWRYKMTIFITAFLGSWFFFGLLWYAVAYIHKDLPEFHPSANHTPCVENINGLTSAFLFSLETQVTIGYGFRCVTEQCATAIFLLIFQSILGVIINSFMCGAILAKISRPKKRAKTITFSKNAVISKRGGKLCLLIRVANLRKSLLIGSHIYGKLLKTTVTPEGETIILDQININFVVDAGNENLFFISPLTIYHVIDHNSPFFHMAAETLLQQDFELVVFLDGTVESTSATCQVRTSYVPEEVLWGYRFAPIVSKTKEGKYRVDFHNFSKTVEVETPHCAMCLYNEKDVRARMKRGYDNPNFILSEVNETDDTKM
Arbovirus inh – arbovirus infection inhibition; actives 0.37% (n = 200,000); inhibition, % at 10 µM; arbovirus infection cell-based antiviral screen; in the data active means inhibition above about 30%
HSV replic up – increases HSV replication in cells. HSV replication augmentation in cells, fold increase. maximum fold increase. actives 0.005% (n = 220,000). AID 1956; in the data active means maximum fold increase above about 1.5; inconclusive means no clear call, values can overlap the other calls; tested in PC3 cells
Cl transport mod – modulators of human KCC2 chloride dependent transport; Q9H2X9; KCC2 cells, thallium flux FluoZin-2 fluorescence; B-score of Tl+ flux slope (higher = more flux/activation; lower = inhibition) at 10 µM; actives 2.2% (n = 190,000); AID 1456;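 active means thallium flux slope and its plate-corrected score both differing from the plate sample mean at a set confidence after two filtering rounds, in either direction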;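 further: slope of fluorescence scaled to starting intensity during 10 to 20 s after thallium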
Measles CPE – protection of cells from measles virus; protection (pct of control), % at 4 µM; actives 1.5% (n = 140,000); Measles virus-infected cells, CPE protection, absorbance; AID 841; in the data active means protection mostly above about 24%, no sharp cut-off; inactive means mostly below about 26%
KCC2 secondary – confirmation of human KCC2 transport modulators. shares compounds with Cl transport mod. HEK293-KCC2, thallium flux, FluoZin2 fluorescence; stronger effect = higher value. normalised thallium flux (F/F0 slope) at 10 µM. actives 15% (n = 3,700). AID 1713;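 active means thallium flux slope above the same plate's solvent-only control mean plus 3 SD; inconclusive means the two replicate wells disagree; inactive means no significant difference from solvent-only control wells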
KCC2 bumet counter – thallium flux despite bumetanide block in KCC2 cells, secondary assay 3 | HEK293-KCC2 + bumetanide/ouabain, thallium flux FluoZin2; stronger effect = higher value | normalized thallium flux at 10 µM | actives 49% (n = 3,700) | shares compounds with Cl transport mod;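 active means thallium entry rate above the same plate's blocked-transporter control wells by more than 3 SD; inconclusive means the two repeat wells disagree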;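 further: raw slope of fluorescence over initial fluorescence between 10 and 20 s after thallium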
KCC2 sec2 – KCC2 (human) modulation, second secondary assay; normalized thallium flux at 10 µM; actives 23% (n = 3,700); shares compounds with Cl transport mod; HEK293-KCC2, thallium flux FluoZin2 fluorescence; actives lie on both sides; F/F0 rise rate, 10–20 s post-thallium;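 active means thallium flux slope more than 3 SD above or below the plate's solvent-only control mean, mostly below; inconclusive means the two repeat wells disagreed; inactive means no significant shift from solvent-only controls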
HEK counter1 – counter-screen for KCC2 modulators: effect in parental HEK293 cells. thallium flux FluoZin2, ouabain; baseline-ratio fluorescence slope, 10–20 s after thallium. actives 46% (n = 3,700). thallium flux rate (normalised fluorescence) at 10 µM. shares compounds with Cl transport mod;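 active means thallium flux rate significantly above the same plate's solvent-only control wells, beyond their mean plus 3 SD; inconclusive means the two replicate wells gave conflicting results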
KCC2 ouabain – confirmation of human KCC2 modulators with ouabain; actives 48% (n = 3,700); AID 1717; shares compounds with Cl transport mod; raw Tl+ flux slope (below DMSO = inhibition, above = activation) at 10 µM; HEK293-KCC2, thallium flux FluoZin2 fluorescence; bidirectional: low = inhibitor, high = activator;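 active means thallium flux slope beyond 3 SD from same-plate DMSO control mean in most replicates, usually higher, sometimes lower; inconclusive means repeat tests gave conflicting results; inactive means no significant difference from controls in most replicates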;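 further: slope of initial-normalized fluorescence between seconds 10 and 20 after thallium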
HEK293 Tl flux2 – acts in parental HEK cells, second KCC2 counter-screen | actives 33% (n = 3,700) | thallium flux slope at 10 µM | HEK293 parental, thallium flux FluoZin-2 fluorescence slope | shares compounds with Cl transport mod;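 active means thallium flux slope above the same plate's solvent-control mean plus 3 SD in both duplicate wells; inconclusive means duplicate wells that disagreed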;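 further: run without ouabain in cells lacking the KCC2 cotransporter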
Of the large screens only hits and unclear results are named; the others gave an inactive call (follow-up assays come after a bar, where shown).

O=C(O)c1sccc1SCc1ccc(Cl)cc1Cl	none (no result: ROMK mod, HSV replic up, Cl transport mod) | KCC2 secondary inactive | KCC2 bumet counter inactive | KCC2 sec2 0.022 | HEK counter1 0.0055 | KCC2 ouabain 0.011 | HEK293 Tl flux2 inactive
CCc1c(C)c(C#N)c2nc3ccccc3n2c1NCCN(C)C	none
O=C(CSc1nccc(=O)[nH]1)N1CCc2ccccc2C1	Cl transport mod -4.9 | KCC2 secondary inactive | KCC2 bumet counter inactive | KCC2 sec2 0.023 | HEK counter1 inactive | KCC2 ouabain 0.015 | HEK293 Tl flux2 inactive
COc1cc(/C=C/C(=O)NC(C)(C)C)ccc1OCc1ccccc1	Measles CPE 27
CCc1ccc(NC(=S)Nc2cccc(OC)c2)cc1	none
COc1ccc(C(=O)N2CCCC(c3ccccc3)C2)cc1 (stereo unspecified)	Cl transport mod -4.8 | KCC2 secondary inactive | KCC2 bumet counter 0.00726 | KCC2 sec2 0.0248 | HEK counter1 inactive | KCC2 ouabain inconclusive | HEK293 Tl flux2 inactive
Cc1c(C(=O)C(=O)NCc2ccco2)c2ccccc2n1C	none (no result: Measles CPE)
Cc1cc(C)c(S(=O)(=O)Nc2cccc3nsnc23)c(C)c1	Cl transport mod 23 (no result: HSV replic up) | KCC2 secondary 0.018 | KCC2 bumet counter 0.074 | KCC2 sec2 inactive | HEK counter1 0.041 | KCC2 ouabain 0.074 | HEK293 Tl flux2 0.019
CSc1nnc(C)c(=O)n1COC(=O)c1cc(Cl)ccc1[N+](=O)[O-]	none (no result: Measles CPE)
COCCN1C(=O)/C(=C/c2ccc(OCc3ccc(C(=O)O)cc3)c(OC)c2)SC1=Nc1ccccc1	Cl transport mod -5.7 | KCC2 secondary inactive | KCC2 bumet counter inactive | KCC2 sec2 0.022 | HEK counter1 inactive | KCC2 ouabain 0.013 | HEK293 Tl flux2 inactive
N#C/C(=C/c1ccc(N2CCCCCC2)o1)c1ccc(F)cc1	none (no result: ROMK mod, Cl transport mod) | KCC2 secondary inactive | KCC2 bumet counter inconclusive | KCC2 sec2 inactive | HEK counter1 inconclusive | KCC2 ouabain 0.013 | HEK293 Tl flux2 inactive
CSc1ccccc1NC(=O)c1cnccn1	Cl transport mod 3.4 (no result: ROMK mod) | KCC2 secondary inactive | KCC2 bumet counter inactive | KCC2 sec2 inactive | HEK counter1 inactive | KCC2 ouabain inactive | HEK293 Tl flux2 inactive
O=C(NCCc1ccccc1)/C(=N\O)c1ccccc1	none (no result: HSV replic up, Cl transport mod) | KCC2 secondary inactive | KCC2 bumet counter inactive | KCC2 sec2 inconclusive | HEK counter1 inactive | KCC2 ouabain inactive | HEK293 Tl flux2 inactive
O=C(Nc1cccc(-c2cn3cccnc3n2)c1)c1ccco1	none (no result: ROMK mod)
CC(C)NC(=S)N/N=C1\CCCCC1C1CCCCC1 (stereo unspecified)	none
CC(NC(=O)c1cc(S(=O)(=O)N(C)C)ccc1N1CCCC1)C1CC2CCC1C2 (stereo unspecified)	none (no result: Measles CPE)
CC(C)CCNC(=O)CN(C(=O)CCC(=O)Nc1ccccn1)c1ccc(F)c(Cl)c1	none (no result: Measles CPE)
CNC(=S)N1CCC(NC(=O)C(Cc2ccccc2)NC(C)=O)CC1 (stereo unspecified)	none (no result: Measles CPE)
COCC(=O)Nc1sc2c(c1C(=O)OC)CCC(C)C2 (stereo unspecified)	none (no result: ROMK mod, Cl transport mod)
Cc1ccc2nsnc2c1NS(=O)(=O)c1c(C)ccc2nsnc12	Cl transport mod 7.6 | KCC2 secondary inactive | KCC2 bumet counter 0.028 | KCC2 sec2 inactive | HEK counter1 0.02 | KCC2 ouabain 0.029 | HEK293 Tl flux2 0.019
CCOC(=O)N1CCN(C(=O)c2ccc3c(=O)n(-c4ccccc4F)c(=S)[nH]c3c2)CC1	none (no result: Measles CPE)

Screening results deposited in PubChem BioAssay by several laboratories.
